# The entries come from a sample that favours the strongest signals as a whole.
# B1: DC-ASGPR S+GEE (Homo sapiens) (protein)
# chain: MTRTYENFQYLENKVKVQGFKNGPLPLQSLLQRLRSGPCHLLLSLGLGLLLLVIICVVGFQNSKFQRDLVTLRTDFSNFTSNTVAEIQALTSQGSSLEETIASLKAEVEGFKQERQAVHSEMLLRVQQLVQDLKKLTCQVATINNNGEEASTEGTCCPVNWVEHQDSCYWFSHSGMSWAEAEKYCQLKNAHLVVINSREEQNFVQKYLGSAYTWMGLSDPEGAWKWVDGTDYATGFQNWKPGQPDDWQGHGLGGGEDCAHFHPDGRWNDDVCQRPYHWVCEAGLGQTSQESH
# How the values were obtained:
# Experiment in all cases: glycan array binding signal (z-score within array); higher = stronger binding
# Settings in all cases: glycan notation: IUPAC condensed, linker removed
# [1] = molecular target: Fuc(a1-2)Gal(b1-3)GalNAc(b1-3)Gal(a1-4)Gal(b1-4)Glc
# How it was run: (§1)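 The binding signal is a Z-score computed within each array and averaged over linkers. Arrays of the same protein sequence at different concentrations or buffers were also averaged together. Data originate from 3228 arrays in the Consortium for Functional Glycomics database, kept only where the protein sequence was available.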
# [2] = molecular target: Fuc(a1-2)Gal(b1-4)[Fuc(a1-3)]GlcNAc
# How it was run: as §1
# [3] = molecular target: Fuc(a1-2)[Gal(a1-3)]Gal(b1-3)GlcNAc(b1-6)GalNAc
# How it was run: as §1
# [4] = molecular target: Fuc(a1-2)[GalNAc(a1-3)]Gal(b1-4)GlcNAc(b1-3)Gal(b1-4)GlcNAc
# How it was run: as §1
# [5] = molecular target: Fuc(a1-2)[GalNAc(a1-4)]Gal(b1-4)GlcNAc
# How it was run: as §1
# [6] = molecular target: Fuc(a1-2)[GalNAc(b1-3)]Gal
# How it was run: as §1
# [7] = molecular target: Fuc(a1-3)[Gal(b1-4)]GlcNAc(b1-2)Man(a1-3)[Fuc(a1-3)[Gal(b1-4)]GlcNAc(b1-2)Man(a1-6)]Man(b1-4)GlcNAc(b1-4)GlcNAc
# How it was run: as §1
# [8] = molecular target: Gal(a1-3)Gal(b1-3)GlcNAc(b1-3)GalNAc
# How it was run: as §1
# [9] = molecular target: Gal(a1-3)Gal(b1-3)GlcNAc(b1-6)GalNAc
# How it was run: as §1
# [10] = molecular target: Gal(a1-3)Gal(b1-4)GlcNAc(b1-6)GalNAc
# How it was run: as §1
# [11] = molecular target: Gal(b1-3)GlcNAc(b1-6)GalNAc
# How it was run: as §1
# Gal(b1-3)GlcNAc6S = molecular target: Gal(b1-3)GlcNAc6S
# How it was run: as §1
# [12] = molecular target: Gal(b1-3)[Neu5Ac(a2-6)]GlcNAc(b1-4)Gal(b1-4)Glc
# How it was run: as §1
# [13] = molecular target: Gal(b1-4)GlcNAc(b1-3)Gal(b1-4)GlcNAc
# How it was run: as §1
# [14] = molecular target: Gal(b1-4)GlcNAc(b1-3)Gal(b1-4)GlcNAc(b1-3)Gal(b1-4)GlcNAc(b1-3)Gal(b1-4)GlcNAc(b1-2)[Gal(b1-4)GlcNAc(b1-3)Gal(b1-4)GlcNAc(b1-3)Gal(b1-4)GlcNAc(b1-3)Gal(b1-4)GlcNAc(b1-6)]Man(a1-6)[Gal(b1-4)GlcNAc(b1-3)Gal(b1-4)GlcNAc(b1-3)Gal(b1-4)GlcNAc(b1-3)Gal(b1-4)GlcNAc(b1-2)Man(a1-3)]Man(b1-4)GlcNAc(b1-4)[Fuc(a1-6)]GlcNAc
# How it was run: as §1
# Gal6P(b1-4)GlcNAc = molecular target: Gal6P(b1-4)GlcNAc
# How it was run: as §1
# Gal6S(b1-4)GlcNAc = molecular target: Gal6S(b1-4)GlcNAc
# How it was run: as §1
# [15] = molecular target: GalNAc(b1-3)Gal(a1-4)Gal(b1-4)GlcNAc
# How it was run: as §1
# [16] = molecular target: GalNAc(b1-3)Gal(a1-4)Gal(b1-4)GlcNAc(b1-3)Gal(b1-4)Glc
# How it was run: as §1
# [17] = molecular target: GalNAc(b1-4)GlcNAc(b1-3)GalNAc(b1-4)GlcNAc
# How it was run: as §1
# [18] = molecular target: GalNAc3S(b1-4)[Fuc(a1-3)]GlcNAc
# How it was run: as §1
# Glc(b1-4)Glc = molecular target: Glc(b1-4)Glc
# How it was run: as §1
# [19] = molecular target: GlcNAc(a1-4)Gal(b1-4)GlcNAc
# How it was run: as §1
# [20] = molecular target: GlcNAc(b1-3)Gal(b1-4)GlcNAc(b1-3)Gal(b1-4)GlcNAc(b1-3)Gal(b1-4)GlcNAc(b1-2)Man(a1-3)[GlcNAc(b1-3)Gal(b1-4)GlcNAc(b1-3)Gal(b1-4)GlcNAc(b1-3)Gal(b1-4)GlcNAc(b1-2)Man(a1-6)]Man(b1-4)GlcNAc(b1-4)GlcNAc
# How it was run: as §1
# GlcNAc(b1-3)GalNAc = molecular target: GlcNAc(b1-3)GalNAc
# How it was run: as §1
# [21] = molecular target: GlcNAc(b1-4)GlcNAc(b1-4)GlcNAc(b1-4)GlcNAc(b1-4)GlcNAc(b1-4)GlcNAc
# How it was run: as §1
# GlcNAc(b1-6)GalNAc = molecular target: GlcNAc(b1-6)GalNAc
# How it was run: as §1
# [22] = molecular target: Man(a1-3)[Man(a1-6)]Man(a1-6)[Man(a1-2)Man(a1-3)]Man(b1-4)GlcNAc(b1-4)GlcNAc
# How it was run: as §1
# [23] = molecular target: Man(a1-3)[Man(a1-6)]Man(b1-4)GlcNAc(b1-4)GlcNAc
# How it was run: as §1
# [24] = molecular target: Man(a1-3)[Man(a1-6)]Man(b1-4)GlcNAc(b1-4)[Fuc(a1-6)]GlcNAc
# How it was run: as §1
binder,measurement,setting,value
B1,glycan array binding signal (z-score),[1],0.011
same,glycan array binding signal (z-score),[2],-0.28
same,glycan array binding signal (z-score),[3],3.42
same,glycan array binding signal (z-score),[4],0.807
same,glycan array binding signal (z-score),[5],3.75
same,glycan array binding signal (z-score),[6],4
same,glycan array binding signal (z-score),[7],-0.015
same,glycan array binding signal (z-score),[8],-0.224
same,glycan array binding signal (z-score),[9],4.91
same,glycan array binding signal (z-score),[10],3.92
same,glycan array binding signal (z-score),[11],3.77
same,glycan array binding signal (z-score),Gal(b1-3)GlcNAc6S,-0.332
same,glycan array binding signal (z-score),[12],-0.315
same,glycan array binding signal (z-score),[13],-0.268
same,glycan array binding signal (z-score),[14],-0.145
same,glycan array binding signal (z-score),Gal6P(b1-4)GlcNAc,-0.321
same,glycan array binding signal (z-score),Gal6S(b1-4)GlcNAc,-0.262
same,glycan array binding signal (z-score),[15],4.67
same,glycan array binding signal (z-score),[16],4.39
same,glycan array binding signal (z-score),[17],3.84
same,glycan array binding signal (z-score),[18],-0.27
same,glycan array binding signal (z-score),Glc(b1-4)Glc,-0.376
same,glycan array binding signal (z-score),[19],-0.318
same,glycan array binding signal (z-score),[20],-0.276
same,glycan array binding signal (z-score),GlcNAc(b1-3)GalNAc,-0.312
same,glycan array binding signal (z-score),[21],-0.22
same,glycan array binding signal (z-score),GlcNAc(b1-6)GalNAc,3.74
same,glycan array binding signal (z-score),[22],-0.252
same,glycan array binding signal (z-score),[23],-0.021
same,glycan array binding signal (z-score),[24],-0.295
